# From the supplement of paper PMC10849652
# Of roughly 7,900 targets only a part is listed; those with a hit were picked by preference. About 0.6% of all pairs of compound and target were hits. A number with no mark means an inactive call.
# How the values were obtained:
# Assay in all cases: log2 fold change, soluble protein after heating vs DMSO (PISA); higher = thermal stabilisation; K562 cells, 10 uM, 30 min; active = over 0.2 and 3.5 SD of the protein, either way, in both replicates (recomputed)
# [1] = compound: CC[C@@H]1C(=O)N(C)c2cnc(Nc3ccc(C(=O)NC4CCN(C)CC4)cc3OC)nc2N1C1CCCC1
# Method in brief: (§1)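 Soluble protein was defined as the supernatant after 21,000xg for 90 min. It came from K562 cells at 2×10^6 cells/mL given 10 μM compound for 30 min, heated in aliquots for 3 min across 48°C-58°C, pooled, and extracted in PBS with 0.5% NP-40 at 4°C, and was quantified by TMTpro 16plex LC-MS/MS with equalised channel sums. Thermal stability against control samples, from duplicates, is reported as log2 fold change.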
# volasertib = compound: CC[C@@H]1C(=O)N(C)c2cnc(Nc3ccc(C(=O)N[C@H]4CC[C@H](N5CCN(CC6CC6)CC5)CC4)cc3OC)nc2N1C(C)C [volasertib]
# Method in brief: as §1
# [2] = compound: CC[C@H](C)N1C=C(C2=C(C=C(C=C21)C3=CN=C(C=C3)N4CCNCC4)C(=O)NCC5=C(C=C(NC5=O)C)C)C
# Method in brief: as §1
# epoxomicin = compound: CC[C@H](C)[C@@H](C(=O)N[C@@H]([C@@H](C)O)C(=O)N[C@@H](CC(C)C)C(=O)[C@]1(CO1)C)NC(=O)[C@H]([C@@H](C)CC)N(C)C(=O)C [epoxomicin]
# Method in brief: as §1
# [3] = compound: CCn1c(C(=O)N(C2CC2)C2CC2)cc2c3c(ncn3C)c(Nc3cc(C)n(C)n3)nc21
# Method in brief: as §1
# [4] = compound: CCn1cc(-c2ccnc3[nH]c(-c4cccc(CN(C)C)c4)cc23)c(-c2ccc(NC(=O)N(C)C)cc2)n1
# Method in brief: as §1
# [5] = compound: CN(C)CC(=O)Nc1ccc2[nH]c(=O)c3ccccc3c2c1
# Method in brief: as §1
# rosiglitazone = compound: CN(CCOC1=CC=C(C=C1)C[C@H]2C(=O)NC(=O)S2)C3=CC=CC=N3 (racemic) [rosiglitazone]
# Method in brief: as §1
# [6] = compound: CN1C2=C(C3=C1C(=O)N(N=C3)CC4=CC(=CC=C4)N)SC(=C2)S(=O)C
# Method in brief: as §1
# [7] = compound: CN1CCC(CNc2ccc3ncc(-c4cccc(OC(F)(F)F)c4)n3n2)CC1
# Method in brief: as §1
# saracatinib = compound: CN1CCN(CCOc2cc(OC3CCOCC3)c3c(Nc4c(Cl)ccc5c4OCO5)ncnc3c2)CC1 [saracatinib]
# Method in brief: as §1
# sotrastaurin = compound: CN1CCN(c2nc(C3=C(c4c[nH]c5ccccc45)C(=O)NC3=O)c3ccccc3n2)CC1 [sotrastaurin]
# Method in brief: as §1
# alvocidib = compound: CN1CC[C@H](c2c(O)cc(O)c3c(=O)cc(-c4ccccc4Cl)oc23)[C@H](O)C1 [alvocidib]
# Method in brief: as §1
# Tubastatin A = compound: CN1CCc2c(c3ccccc3n2Cc2ccc(C(=O)NO)cc2)C1 [Tubastatin A]
# Method in brief: as §1
# [8] = compound: CNC(=O)C1=CC=CC=C1NC2=NC(=NC=C2Cl)NC3=C(C=C(C=C3)N4CCOCC4)OC
# Method in brief: as §1
# defactinib = compound: CNC(=O)c1ccc(Nc2ncc(C(F)(F)F)c(NCc3nccnc3N(C)S(C)(=O)=O)n2)cc1 [defactinib]
# Method in brief: as §1
# rucaparib = compound: CNCc1ccc(-c2[nH]c3cc(F)cc4c3c2CCNC4=O)cc1 [rucaparib]
# Method in brief: as §1
# [9] = compound: CNc1nc(-c2ccc3c(N)n[nH]c3c2)cc(N2C[C@@H](C(=O)NC3CCCCC3)CC[C@H]2C)n1
# Method in brief: as §1
# encorafenib = compound: COC(=O)N[C@@H](C)CNc1nccc(-c2cn(C(C)C)nc2-c2cc(Cl)cc(NS(C)(=O)=O)c2F)n1 [encorafenib]
# Method in brief: as §1
# [10] = compound: COC(=O)[C@H](CCSC)NC(=O)C1=C(C=C(C=C1)NC[C@H](CS)N)C2=CC=CC=C2
# Method in brief: as §1
# Chain of UniProt Q12768 (Q12768 whole entry, looked up): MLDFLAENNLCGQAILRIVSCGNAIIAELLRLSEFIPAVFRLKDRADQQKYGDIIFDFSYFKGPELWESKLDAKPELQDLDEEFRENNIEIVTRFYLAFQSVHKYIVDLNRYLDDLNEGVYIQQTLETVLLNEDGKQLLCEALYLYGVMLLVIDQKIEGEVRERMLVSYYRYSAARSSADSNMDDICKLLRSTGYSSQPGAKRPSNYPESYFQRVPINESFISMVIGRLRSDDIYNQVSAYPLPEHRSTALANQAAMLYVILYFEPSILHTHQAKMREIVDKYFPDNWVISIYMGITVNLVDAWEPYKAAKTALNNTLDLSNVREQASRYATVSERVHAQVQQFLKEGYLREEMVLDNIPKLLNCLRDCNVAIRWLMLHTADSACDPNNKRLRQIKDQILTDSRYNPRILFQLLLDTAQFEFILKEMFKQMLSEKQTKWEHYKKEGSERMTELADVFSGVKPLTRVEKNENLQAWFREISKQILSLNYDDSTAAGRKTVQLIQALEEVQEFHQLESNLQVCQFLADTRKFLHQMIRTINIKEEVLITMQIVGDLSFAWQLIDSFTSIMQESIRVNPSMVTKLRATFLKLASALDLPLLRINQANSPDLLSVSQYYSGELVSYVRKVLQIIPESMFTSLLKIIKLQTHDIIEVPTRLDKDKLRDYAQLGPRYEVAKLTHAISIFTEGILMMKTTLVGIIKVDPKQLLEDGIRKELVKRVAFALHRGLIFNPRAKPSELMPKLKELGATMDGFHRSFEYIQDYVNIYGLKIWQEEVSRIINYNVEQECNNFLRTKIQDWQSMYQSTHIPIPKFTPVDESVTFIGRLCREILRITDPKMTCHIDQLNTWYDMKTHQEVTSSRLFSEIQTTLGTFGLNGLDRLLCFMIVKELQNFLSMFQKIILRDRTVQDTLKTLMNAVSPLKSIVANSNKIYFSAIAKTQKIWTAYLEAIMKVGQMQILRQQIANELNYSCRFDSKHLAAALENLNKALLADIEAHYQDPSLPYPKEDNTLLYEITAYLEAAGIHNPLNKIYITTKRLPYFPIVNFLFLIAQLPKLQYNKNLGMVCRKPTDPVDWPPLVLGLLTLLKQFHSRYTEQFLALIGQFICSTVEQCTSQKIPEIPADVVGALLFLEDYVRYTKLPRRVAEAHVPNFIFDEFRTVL
# Chain of UniProt Q93009 (Q93009 whole entry, looked up): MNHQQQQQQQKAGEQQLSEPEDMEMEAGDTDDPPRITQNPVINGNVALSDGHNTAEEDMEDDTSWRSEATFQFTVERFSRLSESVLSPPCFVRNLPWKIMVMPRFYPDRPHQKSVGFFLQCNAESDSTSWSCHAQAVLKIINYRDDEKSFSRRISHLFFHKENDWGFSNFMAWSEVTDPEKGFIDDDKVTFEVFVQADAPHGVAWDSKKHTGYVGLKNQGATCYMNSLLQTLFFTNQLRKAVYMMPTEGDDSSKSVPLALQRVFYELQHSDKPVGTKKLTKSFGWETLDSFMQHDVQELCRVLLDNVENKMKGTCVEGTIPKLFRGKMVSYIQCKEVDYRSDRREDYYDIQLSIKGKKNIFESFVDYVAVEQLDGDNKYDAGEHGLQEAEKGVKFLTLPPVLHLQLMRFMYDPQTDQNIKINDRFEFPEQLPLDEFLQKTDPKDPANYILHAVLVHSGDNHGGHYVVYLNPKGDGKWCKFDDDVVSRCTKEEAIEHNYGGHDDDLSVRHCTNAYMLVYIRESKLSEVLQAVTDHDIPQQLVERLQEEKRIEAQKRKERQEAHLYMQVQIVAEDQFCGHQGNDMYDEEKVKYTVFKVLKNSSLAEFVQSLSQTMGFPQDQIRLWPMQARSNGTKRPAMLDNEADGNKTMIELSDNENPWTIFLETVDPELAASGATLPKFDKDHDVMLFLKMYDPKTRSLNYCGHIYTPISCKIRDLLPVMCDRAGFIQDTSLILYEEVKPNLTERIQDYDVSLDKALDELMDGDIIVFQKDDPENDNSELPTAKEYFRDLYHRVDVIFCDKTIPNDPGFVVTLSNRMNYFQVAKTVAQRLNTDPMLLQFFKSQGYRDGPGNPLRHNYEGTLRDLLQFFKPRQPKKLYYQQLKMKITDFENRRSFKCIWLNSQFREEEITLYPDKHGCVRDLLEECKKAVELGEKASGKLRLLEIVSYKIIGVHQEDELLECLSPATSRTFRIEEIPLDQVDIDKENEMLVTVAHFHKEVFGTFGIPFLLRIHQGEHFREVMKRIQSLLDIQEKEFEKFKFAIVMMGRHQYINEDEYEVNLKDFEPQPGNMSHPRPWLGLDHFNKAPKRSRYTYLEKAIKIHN
# Chain of UniProt O43379 (O43379 whole entry, looked up): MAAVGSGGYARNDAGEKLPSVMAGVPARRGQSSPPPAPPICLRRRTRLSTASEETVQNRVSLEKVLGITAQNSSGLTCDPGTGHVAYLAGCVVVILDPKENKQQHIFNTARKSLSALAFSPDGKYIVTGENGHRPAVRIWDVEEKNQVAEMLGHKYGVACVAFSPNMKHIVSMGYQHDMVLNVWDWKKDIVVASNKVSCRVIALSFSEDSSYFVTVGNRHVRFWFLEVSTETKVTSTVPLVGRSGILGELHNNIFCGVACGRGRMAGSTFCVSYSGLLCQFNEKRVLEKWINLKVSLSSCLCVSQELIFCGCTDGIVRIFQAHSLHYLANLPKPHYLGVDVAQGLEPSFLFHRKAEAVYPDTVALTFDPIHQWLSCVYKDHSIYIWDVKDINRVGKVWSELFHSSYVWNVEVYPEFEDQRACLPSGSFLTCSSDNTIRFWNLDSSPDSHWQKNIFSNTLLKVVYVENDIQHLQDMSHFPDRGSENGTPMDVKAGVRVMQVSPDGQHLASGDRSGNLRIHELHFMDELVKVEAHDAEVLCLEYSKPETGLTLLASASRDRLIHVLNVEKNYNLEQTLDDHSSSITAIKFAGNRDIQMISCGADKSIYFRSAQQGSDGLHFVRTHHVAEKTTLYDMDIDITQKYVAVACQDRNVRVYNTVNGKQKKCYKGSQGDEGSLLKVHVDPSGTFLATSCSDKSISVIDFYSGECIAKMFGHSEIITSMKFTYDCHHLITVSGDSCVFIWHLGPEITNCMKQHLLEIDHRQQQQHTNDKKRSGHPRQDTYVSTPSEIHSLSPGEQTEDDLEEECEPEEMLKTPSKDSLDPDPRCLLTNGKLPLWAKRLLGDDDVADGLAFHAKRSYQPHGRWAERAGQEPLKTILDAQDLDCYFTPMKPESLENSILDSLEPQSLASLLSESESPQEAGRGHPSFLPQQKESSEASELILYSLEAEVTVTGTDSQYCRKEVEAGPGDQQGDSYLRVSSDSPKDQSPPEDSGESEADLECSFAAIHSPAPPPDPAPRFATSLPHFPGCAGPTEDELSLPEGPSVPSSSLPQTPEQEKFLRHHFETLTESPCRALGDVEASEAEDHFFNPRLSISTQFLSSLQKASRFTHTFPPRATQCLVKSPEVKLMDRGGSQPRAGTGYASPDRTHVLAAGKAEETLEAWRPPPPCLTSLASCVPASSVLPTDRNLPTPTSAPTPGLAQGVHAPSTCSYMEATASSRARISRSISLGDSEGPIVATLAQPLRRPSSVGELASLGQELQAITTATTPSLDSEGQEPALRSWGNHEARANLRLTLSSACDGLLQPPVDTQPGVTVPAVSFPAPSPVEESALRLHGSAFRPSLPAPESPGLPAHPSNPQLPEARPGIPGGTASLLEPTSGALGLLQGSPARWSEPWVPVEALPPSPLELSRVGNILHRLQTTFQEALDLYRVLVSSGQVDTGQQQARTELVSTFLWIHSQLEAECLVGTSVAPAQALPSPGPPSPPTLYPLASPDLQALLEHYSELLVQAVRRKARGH
# Chain of UniProt Q9P0T7 (Q9P0T7 whole entry, looked up): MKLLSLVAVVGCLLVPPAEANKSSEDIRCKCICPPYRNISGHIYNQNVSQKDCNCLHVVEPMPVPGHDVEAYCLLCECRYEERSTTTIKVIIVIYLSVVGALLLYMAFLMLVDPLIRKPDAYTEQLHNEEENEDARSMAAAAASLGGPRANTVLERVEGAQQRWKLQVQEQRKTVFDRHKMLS
# Chain of UniProt Q9NZ09 (Q9NZ09 whole entry, looked up): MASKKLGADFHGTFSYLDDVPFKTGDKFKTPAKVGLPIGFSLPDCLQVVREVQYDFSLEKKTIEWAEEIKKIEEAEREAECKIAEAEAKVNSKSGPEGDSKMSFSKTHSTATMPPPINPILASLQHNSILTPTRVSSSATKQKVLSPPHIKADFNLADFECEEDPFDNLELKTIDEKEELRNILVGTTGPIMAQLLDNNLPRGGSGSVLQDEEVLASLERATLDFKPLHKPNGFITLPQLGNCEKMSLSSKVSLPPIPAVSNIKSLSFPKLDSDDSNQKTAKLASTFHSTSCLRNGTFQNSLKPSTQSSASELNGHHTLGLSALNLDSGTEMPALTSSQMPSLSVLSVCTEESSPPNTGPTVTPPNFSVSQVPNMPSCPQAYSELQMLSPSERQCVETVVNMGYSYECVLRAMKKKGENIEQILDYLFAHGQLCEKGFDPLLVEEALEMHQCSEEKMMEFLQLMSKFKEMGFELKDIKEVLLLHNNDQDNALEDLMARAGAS
# Chain of UniProt Q99986 (Q99986 whole entry, looked up): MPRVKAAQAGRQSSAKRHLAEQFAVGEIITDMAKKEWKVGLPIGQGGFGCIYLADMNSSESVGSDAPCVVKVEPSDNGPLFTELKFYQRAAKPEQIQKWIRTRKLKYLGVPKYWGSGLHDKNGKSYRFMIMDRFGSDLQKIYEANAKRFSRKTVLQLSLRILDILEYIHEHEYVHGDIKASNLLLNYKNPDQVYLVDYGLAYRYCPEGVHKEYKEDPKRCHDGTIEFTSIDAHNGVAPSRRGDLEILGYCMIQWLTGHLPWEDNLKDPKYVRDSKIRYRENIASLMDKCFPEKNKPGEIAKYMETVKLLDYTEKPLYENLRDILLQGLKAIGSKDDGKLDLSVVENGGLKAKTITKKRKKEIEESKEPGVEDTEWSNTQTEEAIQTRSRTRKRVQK
# Chain of UniProt O00258 (O00258 whole entry, looked up): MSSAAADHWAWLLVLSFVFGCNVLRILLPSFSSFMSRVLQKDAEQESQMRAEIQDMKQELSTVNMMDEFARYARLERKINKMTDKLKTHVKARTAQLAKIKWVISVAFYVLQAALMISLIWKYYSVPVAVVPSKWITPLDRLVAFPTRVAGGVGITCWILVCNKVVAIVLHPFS
Target,log2 fold change [1],log2 fold change (volasertib),log2 fold change [2],log2 fold change (epoxomicin),log2 fold change [3],log2 fold change [4],log2 fold change [5],log2 fold change (rosiglitazone),log2 fold change [6],log2 fold change [7],log2 fold change (saracatinib),log2 fold change (sotrastaurin),log2 fold change (alvocidib),log2 fold change (Tubastatin A),log2 fold change [8],log2 fold change (defactinib),log2 fold change (rucaparib),log2 fold change [9],log2 fold change (encorafenib),log2 fold change [10]
WDR62 isoform 4 (UniProt O43379),-0.02,-0.496 (active),0.04,0,0.006,0.007,-0.035,0.064,0.047,-0.161,-0.025,0.037,-0.074,0.027,-0.165,-0.06,-0.035,0.017,0.015,0.014
TMEM177 (UniProt Q53S58),-0.092,0.051,0.047,-0.052,0.002,0.048,0.219,0.035,-0.103,-0.075,0.078,0.014,0.031,0.08,0.005,-0.046,0.009,-0.003,-0.02,0.024
TMEM9 (UniProt Q9P0T7),-0.112,-0.07,-0.05,0.296 (active),-0.018,0.015,0.004,-0.157,-0.015,-0.007,0.051,-0.025,-0.068,0.016,0.004,-0.014,0.003,0.033,0.033,0.004
UBAP1 isoform 4 (UniProt Q9NZ09),-0.012,-0.545 (active),0,0.092,-0.037,0.006,-0.034,0.022,0.023,-0.089,-0.023,-0.032,-0.038,0.007,-0.028,-0.08,0.089,-0.053,-0.05,0.006
WAPL isoform 3 (UniProt Q7Z5K2),-0.183,-0.61 (active),0.164,0.101,-0.038,0.015,0.104,-0.06,-0.018,-0.246,0.043,-0.144,-0.296,0.063,-0.008,-0.265,-0.066,-0.052,0.212,-0.079
TUBA4A (UniProt P68366),-0.024,-0.01,0.007,0.055,-0.002,-0.064,-0.013,0.023,-0.168,-0.261 (active),0.045,-0.012,-0.048,-0.051,-0.039,-0.024,-0.046,0.038,-0.012,0.013
WASHC5 (UniProt Q12768),-0.109,-0.268,0.09,0.049,-0.061,0.035,0.045,0.008,-0.006,-0.114,0.007,-0.02,-0.042,0.047,0.062,-0.032,0.045,-0.009,0.033,-0.033
WDR47 (UniProt O94967),0.011,-0.112,-0.02,-0.037,-0.047,-0.055,-0.012,-0.003,0.029,0.234,-0.019,-0.008,-0.002,0.039,0.035,0.052,-0.071,-0.041,0.045,-0.087
WRB (UniProt O00258),0.011,0.057,-0.071,-0.059,-0.021,-0.02,-0.024,-0.025,0.029,-0.016,-0.007,0.075,0.034,-0.051,-0.048,0.073,-0.003,-0.014,-0.057,0.023
VPS53 isoform 4 (UniProt Q5VIR6),-0.095,-0.358 (active),0.033,0.041,-0.094,0.022,0.007,0.023,0.016,-0.128,0.029,-0.102,-0.146,0.017,-0.009,-0.056,0.061,-0.028,0.06,-0.001
USP48 isoform 8 (UniProt Q86UV5),-0.55 (active),-0.84 (active),0.144,-0.058,-0.03,-0.047,0.195,0.064,-0.013,-0.459,-0.037,-0.403,-0.358,0.197,0.016,-0.462,-0.085,-0.044,0.065,-0.081
VRK1 (UniProt Q99986),-0.184,-0.159,0.102,0.169,-0.107,-0.06,0.135,0.105,-0.028,-0.03,-0.057,0.152,0.285,0.07,0.05,-0.041,0.048,0.108,0.043,-0.04
TRAPPC11 (UniProt Q7Z392),-0.045,-0.275 (active),0.015,0.016,-0.049,-0.032,0.032,-0.027,0.004,-0.127,-0.043,-0.041,-0.085,0,-0.028,-0.075,0.051,-0.027,0.035,-0.031
USP7 (UniProt Q93009),-0.045,-0.215,0.101,0.02,-0.12,-0.164,0.097,0.116,-0.005,-0.351 (active),-0.087,-0.083,-0.147,0.023,-0.106,-0.104,0.03,0.152,0.057,-0.06
TOP2A isoform 4 (UniProt P11388),0.198,0.226,0.106,-0.231,0.052,0.156,-0.194,-0.169,0.526,0.128,-0.168,0.006,0.261,0.103,0.102,0.438,0.434,0.273,0.288,-0.086
UBE4B isoform 4 (UniProt O95155),-0.046,-0.229 (active),0.024,0.023,0,-0.005,0.01,0.05,-0.003,-0.079,0.018,-0.038,-0.104,0.016,0.02,-0.071,-0.077,-0.058,0.01,-0.001
